From PubChem
Most compounds without a hit are left out; they make up all but 3.7% or so of the library.
BRCA1 expr act – activators of BRCA1 expression; MCF7-BRCA1-FFLuc reporter, luminescence, 48 h; response scale: scaled: vehicle 0%, 10 µM genistein 100%; actives 1.1% (n = 380,000); Potency, µM (titrated, usually from 46.1 µM), for the others: top-dose activation, most hits filed as activators; also: potency is read from the fitted curve at half-maximal effect; nearly all actives have a fitted effect of over 80% in size
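MCF7-BRCA1-FFLuc cells, 2000/well in phenol-red-free MEM, attached 2 h then treated 48 h at 37 C. Luciferase luminescence read 15 min after reagent; normalized to genistein maximum activation (10microM) and DMSO, concentration-response fitted.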
PTHR1 ag – agonists of human PTHR1 parathyroid hormone receptor. Q03431. AID 743266. HEK293 GP2 PTHR1 cells, GloSensor cAMP luminescence, 1 h. actives 0.075% (n = 410,000). Potency, µM (top dose mostly 115 µM), without a hit: at the highest dose activation, hits mostly activators; also: potency is read from the fitted curve at half-maximal effect; nearly all actives have a fitted effect of over 55% in size
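HEK-293-derived GP2 cells expressing PTHR1 and a GloSensor cAMP reporter, 3,000/well, plated overnight, given luciferin plus IBMX (each 0.5 mM as added) for 1 h at 37 °C, then compound for 1 h at 37 °C. Luminescence was read after 15 min at room temperature.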
RGS4 inh – human RGS4 inhibition | P49798 | Transcreener GDP fluorescence polarization, RGS4-accelerated GTP hydrolysis | Potency, µM (titrated, usually from 114 µM), inactives show top-dose activity change, negative = inhibition, usual class: inhibitors | actives 0.039% (n = 390,000); also: potency is read from the fitted curve at half-maximal effect; % is scaled to controls: 0 for no effect and ±100 for the full control effect; nearly all actives have a fitted effect of over 75% in size
Target sequence (P49798 whole entry, looked up): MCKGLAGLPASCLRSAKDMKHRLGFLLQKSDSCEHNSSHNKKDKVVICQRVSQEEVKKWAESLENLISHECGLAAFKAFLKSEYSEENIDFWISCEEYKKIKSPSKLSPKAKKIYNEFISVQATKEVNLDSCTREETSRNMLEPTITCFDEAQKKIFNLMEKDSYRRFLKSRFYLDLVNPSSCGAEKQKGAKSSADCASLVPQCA
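MLSMR compounds (23 nl, pin-transferred) preincubated 10 min at room temperature with a 500nM (2x) first reagent, then RGS4 at 900nM (2x) plus Transcreener GDP mix added; fluorescence polarization (620/688 nm) read before and after 90 min at 30 °C.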
D3 antag – antagonists of human D3 dopamine receptor | max response, negative = inhibition, % | P35462 | actives 2.5% (n = 360,000) | D3R cells, DiscoveRx beta-arrestin luminescence, antagonist mode; hits give low values; in the data active = max response below about -50%; inconclusive = no clear call, values can overlap the other calls; also: % is scaled to controls: 0 for no effect and ±100 for the full control effect
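Cells expressing the human receptor were seeded at 1500 cells/well, incubated overnight at 37 degrees C in 5% CO2, then exposed to library compounds with dopamine controls for 90 minutes at 37 degrees C before luminescent detection.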
B2AR arrestin – beta2AR (human) beta-arrestin recruitment activity; P07550; beta-arrestin recruitment to beta2AR, cell-based reporter; Potency, µM (highest dose often 46.1 µM), for the others: top-dose activation, hits mostly activators; actives 0.02% (n = 330,000); AID 492947;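 also: potency is read from the fitted curve at half-maximal effect; 0% = DMSO controls and full agonism = EC100 isoproterenol or metaproterenol; nearly all actives have a fitted effect of over 65% in size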
DRD3 agonist – D3 dopamine receptor (human) agonism | D3R DiscoveRx beta-arrestin cells, luminescence, 90 min | max activation, % | actives 0.58% (n = 410,000) | P35462; in the data active = max activation above about 30%; also: 0% is about no effect
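Cells at 1500/well, incubated overnight, then treated with pinned compounds (dopamine as control) for 90 min at 37 degrees C. DiscoveRx reagent added for 30 - 60 minutes at room temperature; luminescence read.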
Starred values were filed as active, the others as inactive; i = inactive; ? = inconclusive; . = no result shown; ! = not confirmed by another sample; [ ] = remark or other dose. Unless noted, calls follow the shape of the dose curve; as a rule, active = well fitted curve in the direction sought with a large enough effect; inconclusive = small, poorly fitted or top-dose-only effect, or another doubt; inactive = no such curve, though single readings can be large; an effect the other way counts as inactive or inconclusive.

SMILES	BRCA1 expr act	PTHR1 ag	RGS4 inh	D3 antag	B2AR arrestin	DRD3 agonist
Clc1ccc(CNCCC2=CCCCC2)cc1	10%	-18%[57.5 µM]	18%	-71*	0%	-53
Cc1cccc(NC(=S)NNC(=O)c2csc3c2CCC(C)C3)c1 (stereo not given)	69%	i	-16%	-14	0%	-11
Oc1ccc(/C=N/Nc2ccc(C(F)(F)F)cn2)cc1	6.3µM*	-32%	-8%	32	0%	5
COc1cccc(/C=C/C(=O)NNC(=O)CCN2CCN(Cc3ccccc3)CC2)c1	0%	-2%	-15%	-53*	0%	-20
CC(C)CC1Nc2ncnc(N3CCOCC3)c2N(Cc2ccccc2)C1=O (stereo not given)	0%	-18%	-12%	1	-1%	60*!
COc1ccc2c(c1)-c1nc(NC(=O)c3ccco3)sc1CC2	14%	-20%	-37%	35	-1%	15
CCn1c(O)c(N=N)c2ccccc21	-12%	i	25%	4	0%	4
COC(=O)CSc1nnc(-c2ccc3c(c2)OCO3)n1C	1%	-5%	37%	-69*	0%	-3
Cc1nc(SCC(=O)NCc2ccco2)c2c3c(sc2n1)CCCC3	-54%	-16%[57.5 µM]	-20%	13	0%	2
O=C(Cn1sc2ccccc2c1=O)Nc1ccc(F)cc1	-24%	-34%	.	-78*	.	-17
O=C(Nc1cccc(F)c1)[C@@H](c1ccccc1)N1Cc2ccccc2C1=O	-16%	i	-17%	.	.	5
O=C(COc1ccccc1C(=O)Nc1ccccc1)Nc1cccc(Br)c1	-53%	.	.	.	.	.
Cc1ccc(C)n1CCN1CCN(C(=O)c2ccco2)CC1	4%	i	2%	-11	-1%	5
Cc1ccc(NC(=O)CCN2C(=O)c3ccccc3Sc3ncccc32)cc1	0%	50µM*!	27%[11.4 µM]	-9	0%	-2
COC(=O)CC1Oc2ccc(Cl)cc2-n2cc(-c3ccc(F)cc3)nc21 (stereo not given)	-29%	-94%	5%	.	.	50*
CC(=O)N1CCN(/[N+]([O-])=N/Oc2ccc([N+](=O)[O-])cc2[N+](=O)[O-])CC1	-32%	.	.	.	.	.
O=C(COC(=O)Cc1ccccc1[N+](=O)[O-])NCC1CCCCC1	-27%	i	-5%	-15	0%	3
Clc1ccc(Br)c(-c2nc3ccccc3[nH]2)c1	-19%	i	.	-10	.	5
COc1ccc(/C=C/C(=O)NC(=S)Nc2ccccn2)cc1	8.9µM*	i	-28%	9	0%	3
CCCNC(=O)C1(C)CCN(Cc2ccc(-c3ccccc3)o2)C1 (stereo not given)	3%	-14%	.	-79*	.	-23
COc1ccc(NC(=S)N2CCC(c3ccccc3)C2)cc1 (stereo not given)	2.8µM*	-63%	-43%	-4	-1%	1
O=C(CN(C(=O)CCC(=O)Nc1ccccn1)c1ccc2c(c1)OCO2)NCc1ccc(F)cc1	-12%	i	-21%	-1	0%	-8
Cc1[nH]n2c(=O)cc(-c3ccc([N+](=O)[O-])cc3)nc2c1-c1ccccc1	-92%	-10%	?	-81*	.	-7
Cc1cccc(CNC(=O)C2CCCN(S(=O)(=O)c3cn(C)cn3)C2)c1 (stereo not given)	.	i	-26%	.	.	9
COC(=O)[C@]1(C)N[C@H](CN(C)C(=O)Nc2ccccc2)[C@@H]2C(=O)N(C)C(=O)[C@@H]21	13%	-2%	-7%	33	-1%	25
N#C/C(=N\Nc1ccc(Br)cc1)C(=N)N1CCOCC1	10µM*	-25%	4%	4	0%	2
